Experimental findings from PubChem BioAssay (EPA / NIEHS) are described below.

Experiment [1] is described as follows: TOX21_TR_RXR_BLA_Antagonist_Followup_viability: Viability Assessment in the Tox21 Thyroid Hormone Receptor beta Retinoid X Receptor alpha (RXRa) Antagonism Beta-lactamase (BLA) Follow-Up Assay (AID 2283979; active means hit-call score of the fitted dose curve at least 0.9, where 1 is the maximum). The method in brief: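 RXRa-bla HEK293T cells (2,500/well, phenol red-free DMEM, 2% charcoal-stripped FBS) were attached 5 h, then exposed to compounds at 11 concentrations in triplicate for 16 h at 37C. Viability measured by CellTiter-Glo ATP luminescence, bidirectional fitting versus DMSO.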

A short description of experiment [2]: CCTE_Harrill_HTTr_Viability_DMEM_12hr: (Pilot) CCTE's 12-hour Cell Viability Assessment for the High-Throughput Transcriptomics (HTTr) Platform, in MCF-7 cells cultured in DMEM + 10% fetal bovine serum, Harrill Lab (AID 2283974). The method in brief: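 Propidium iodide dye exclusion imaged by high-content microscopy after 12 h chemical exposure (eight concentrations) of MCF-7 cells grown in DMEM plus 10% FBS; values fitted in both directions relative to DMSO.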

Experiment [3] in a line: CCTE_Harrill_HTTr_Viability_DMEM_24hr: (Pilot) CCTE's 24-hour Cell Viability Assessment for the High-Throughput Transcriptomics (HTTr) Platform, in MCF-7 cells cultured in DMEM + 10% fetal bovine serum, Harrill Lab (AID 2283975). In a few lines: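 Pilot study: propidium iodide dye exclusion, imaged by high content microscopy, after 24 h compound exposure (eight concentrations) in MCF-7 cultured in DMEM + 10% fetal bovine serum; DMSO served as negative control and baseline.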

Experiment [4] is described as follows: CCTE_Harrill_HTTr_Viability_PRF_DMEM_6hr: (Pilot) CCTE's 6-hour Cell Viability Assessment for the High-Throughput Transcriptomics (HTTr) Platform, in MCF-7 cells cultured phenol red-free DMEM + 10% charcoal-stripped fetal bovine serum, Harrill Lab (AID 2283976). In a few lines: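 Membrane integrity by high-content imaging of propidium iodide uptake, six hours after dosing with eight concentrations. Cells: MCF-7 grown in phenol red-free DMEM plus 10% charcoal-stripped serum; DMSO serves as baseline for bidirectional fits.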

Experiment [5] in a line: CCTE_Harrill_HTTr_Viability_PRF_DMEM_12hr: (Pilot) CCTE's 12-hour Cell Viability Assessment for the High-Throughput Transcriptomics (HTTr) Platform, in MCF-7 cells cultured in phenol red-free DMEM + 10% charcoal-stripped fetal bovine serum, Harrill Lab (AID 2283977). The method in brief: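 Membrane integrity was scored via propidium iodide dye exclusion imaging, fitted in both directions relative to DMSO. Compounds ran as eight-point dilutions for 12 hours on MCF-7 grown in phenol red-free DMEM plus 10% charcoal-stripped serum.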

Experiment [6] is described as follows: CCTE_Harrill_HTTr_Viability_PRF_DMEM_24hr: (Pilot) CCTE's 24-hour Cell Viability Assessment for the High-Throughput Transcriptomics (HTTr) Platform, in MCF-7 cells cultured in phenol red-free DMEM + 10% charcoal-stripped fetal bovine serum, Harrill Lab (AID 2283980). The method in brief:
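Propidium iodide exclusion imaged at 24 h after dosing scores viability; cells were MCF-7 grown in phenol red-free DMEM plus 10% charcoal-stripped serum, tested in eight concentrations, fitted in both directions against DMSO.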

Experiment [7] can be described thus: CCTE_Harrill_HTTr_Apoptosis_DMEM_6hr: (Pilot) CCTE's 6-hour Apoptosis Assessment for the High-Throughput Transcriptomics (HTTr) Platform, in MCF-7 cells cultured in DMEM + 10% fetal bovine serum, Harrill Lab (AID 2283981). In a few lines: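 MCF-7 cells grown in DMEM + 10% FBS were exposed for 6 hours to an eight-point dilution series. CellEvent Caspase 3/7 Green signal was imaged; activity fitted bidirectionally against DMSO.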

The nature of experiment [8]: CCTE_Harrill_HTTr_Apoptosis_DMEM_12hr: (Pilot) CCTE's 12-hour Apoptosis Assessment for the High-Throughput Transcriptomics (HTTr) Platform, in MCF-7 cells cultured in DMEM + 10% fetal bovine serum, Harrill Lab (AID 2283982). An excerpt:
(§1) This is a cell-based assay that evaluates apoptosis using high content imaging to evaluate activation of caspase-3/7 using the CellEvent Caspase 3/7 Green detection reagent in 384-well format.One of seven assay components measured from the CCTE_Harrill_HTTr_Apoptosis assay. This was part of a pilot experiment. This is a cell-based assay that evaluates apoptosis in MCF-7 cells cultured in DMEM + 10% fetal bovine serum. High content imaging is used to evaluate activation of caspase-3/7 using the CellEvent Caspase 3/7 Green detection reagent. Measurements are taken at 12 hours after chemical dosing in 384-well format.The assay component endpoint CCTE_Harrill_HTTr_Apoptosis_DMEM_12hr was analyzed with bidirectional fitting relation to DMSO as the negative control and baseline of activity. Using a type of viability reporter, gain-of-signal activity can be used to evaluate activation of caspase-3/7 using the CellEvent Caspase 3/7 Green detection reagent to understand changes in apoptosis. To generalize the intended target to other relatable targets, this assay endpoint is annotated to cell cycle, where the subfamily is apoptosis.
Chemicals were tested in MCF7 cells in an eight point dilution series with a twelve hour exposure duration.

Experiment [9] in a line: CCTE_Harrill_HTTr_Apoptosis_DMEM_24hr: (Pilot) CCTE's 24-hour Apoptosis Assessment for the High-Throughput Transcriptomics (HTTr) Platform, in MCF-7 cells cultured in DMEM + 10% fetal bovine serum, Harrill Lab (AID 2283983).
Source text: as §1, with “24” for “12”, “CCTE_Harrill_HTTr_Apoptosis_DMEM_24hr” for “CCTE_Harrill_HTTr_Apoptosis_DMEM_12hr”
Chemicals were tested in MCF7 cells in an eight point dilution series with a twenty-four hour exposure duration.

A short description of experiment [10]: CCTE_Harrill_HTTr_Apoptosis_PRF_DMEM_6hr: (Pilot) CCTE's 6-hour Apoptosis Assessment for the High-Throughput Transcriptomics (HTTr) Platform, in MCF-7 cells cultured phenol red-free DMEM + 10% charcoal-stripped fetal bovine serum, Harrill Lab (AID 2283984). An excerpt: This is a cell-based assay that evaluates apoptosis using high content imaging to evaluate activation of caspase-3/7 using the CellEvent Caspase 3/7 Green detection reagent in 384-well format.One of seven assay components measured from the CCTE_Harrill_HTTr_Apoptosis assay. This was part of a pilot experiment. This is a cell-based assay that evaluates apoptosis in MCF-7 cells cultured in phenol red-free DMEM + 10% charcoal-stripped fetal bovine serum. High content imaging is used to evaluate activation of caspase-3/7 using the CellEvent Caspase 3/7 Green detection reagent. Measurements are taken at 6 hours after chemical dosing in 384-well format.The assay component endpoint CCTE_Harrill_HTTr_Apoptosis_PRF_DMEM_6hr was analyzed with bidirectional fitting relation to DMSO as the negative control and baseline of activity. Using a type of viability reporter, gain-of-signal activity can be used to evaluate activation of caspase-3/7 using the CellEvent Caspase 3/7 Green detection reagent to understand changes in apoptosis. To generalize the intended target to other relatable targets, this assay endpoint is annotated to cell cycle, where the subfamily is apoptosis.
Chemicals were tested in MCF7 cells in an eight point dilution series with a six hour exposure duration.

Results filed as inconclusive are left out. The source made the active and inactive calls. How the source made its calls, unless noted: active means hit-call score of the fitted dose curve at least 0.9, where 1 is the maximum; inactive means score below 0.9.

On to `C[C@]12C[C@H](O)[C@H]3[C@@H](CCC4=CC(=O)CC[C@@]43C)[C@@H]1CC[C@@H]2C(=O)CO`, for which, in experiment [1], the outcome was inactive.
Regarding `CC(C)CCCCCCc1ccc(O)cc1`, the AC50 (in general, the concentration giving half of the maximal activity seen) in experiment [2] is 55.5 µM (active); in experiment [3], 69.4 µM (active); in experiment [4] it was 55.7 µM (active); in experiment [5], 69.2 µM (active); in experiment [6], 64.3 µM (active); in [8], 63.2 µM (active). For the same compound, the AC50 in [9] was 77.5 µM (active). Also, the outcome in [7] and in experiment [10] was inactive.
`Cc1nn(C)c(Oc2ccccc2)c1C=NOCc1ccc(C(=O)OC(C)(C)C)cc1`: the result in [2], in experiment [3], in experiment [4], in experiment [5], in experiment [6] and in experiment [7] was inactive. For the same compound, the result in [8], in experiment [9] and in experiment [10] was inactive.
`C[C@]12CC[C@@H]3c4ccc(O)cc4C[C@@H](CCCCCCCCCS(=O)CCCC(F)(F)C(F)(F)F)[C@H]3[C@@H]1CC[C@@H]2O` (stereo partly specified): the result in experiment [2], in [3], in experiment [4], in experiment [5], in [1] and in [6] was inactive. Besides, the outcome in experiment [7], in [8], in [9] and in [10] was inactive.
For `N[C@@H](Cc1cc(I)c(Oc2ccc(O)c(I)c2)c(I)c1)C(=O)O`, the result in [2], in [3], in experiment [4], in experiment [5], in experiment [6] and in [7] was inactive. The outcome in [8], in experiment [9] and in experiment [10] was inactive.
For the compound `CC(C)(c1ccc(O)cc1)c1ccc(O)cc1`, the result in experiment [2], in [3], in [4], in experiment [5], in experiment [6] and in [7] was inactive. Moreover, the result in experiment [8], in experiment [9] and in [10] was inactive.
With `CC(=O)[C@H]1CC[C@H]2[C@@H]3CCC4=CC(=O)CC[C@]4(C)[C@H]3CC[C@]12C`, the result in [1] was inactive.
Turning to `S=C([S-])NCCNC(=S)[S-].[Mn+2]`, the result in [2], in experiment [3], in experiment [4], in [5], in experiment [6] and in experiment [7] was inactive. In addition, the outcome in [8], in experiment [9] and in [10] was inactive.
In the case of `C=CCOC(Cn1ccnc1)c1ccc(Cl)cc1Cl` (stereo unspecified), the result in [2], in [3], in [4], in experiment [5], in experiment [6] and in experiment [7] was inactive. Moreover, the result in experiment [8], in experiment [9] and in experiment [10] was inactive.
